Source: PubChem BioAssay (Broad Institute)
IDE exosite inh: exo-site inhibitors of human IDE, primary screen, biochemical, fluorescence anisotropy, probe displacement; Insulin-degrading enzyme (Homo sapiens), P14735; purified IDE, FL-6b probe fluorescence polarization; stronger effect = lower value; z-score at 20 µM; 6.3% of 17,000 active;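 active means z-score of -3 or lower, meaning strong loss of probe binding signal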;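 further: His-tagged human IDE residues 42-1019 made in E. coli with 30 nM FL-6b probe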
Target sequence (P14735 42-1019 limits assumed): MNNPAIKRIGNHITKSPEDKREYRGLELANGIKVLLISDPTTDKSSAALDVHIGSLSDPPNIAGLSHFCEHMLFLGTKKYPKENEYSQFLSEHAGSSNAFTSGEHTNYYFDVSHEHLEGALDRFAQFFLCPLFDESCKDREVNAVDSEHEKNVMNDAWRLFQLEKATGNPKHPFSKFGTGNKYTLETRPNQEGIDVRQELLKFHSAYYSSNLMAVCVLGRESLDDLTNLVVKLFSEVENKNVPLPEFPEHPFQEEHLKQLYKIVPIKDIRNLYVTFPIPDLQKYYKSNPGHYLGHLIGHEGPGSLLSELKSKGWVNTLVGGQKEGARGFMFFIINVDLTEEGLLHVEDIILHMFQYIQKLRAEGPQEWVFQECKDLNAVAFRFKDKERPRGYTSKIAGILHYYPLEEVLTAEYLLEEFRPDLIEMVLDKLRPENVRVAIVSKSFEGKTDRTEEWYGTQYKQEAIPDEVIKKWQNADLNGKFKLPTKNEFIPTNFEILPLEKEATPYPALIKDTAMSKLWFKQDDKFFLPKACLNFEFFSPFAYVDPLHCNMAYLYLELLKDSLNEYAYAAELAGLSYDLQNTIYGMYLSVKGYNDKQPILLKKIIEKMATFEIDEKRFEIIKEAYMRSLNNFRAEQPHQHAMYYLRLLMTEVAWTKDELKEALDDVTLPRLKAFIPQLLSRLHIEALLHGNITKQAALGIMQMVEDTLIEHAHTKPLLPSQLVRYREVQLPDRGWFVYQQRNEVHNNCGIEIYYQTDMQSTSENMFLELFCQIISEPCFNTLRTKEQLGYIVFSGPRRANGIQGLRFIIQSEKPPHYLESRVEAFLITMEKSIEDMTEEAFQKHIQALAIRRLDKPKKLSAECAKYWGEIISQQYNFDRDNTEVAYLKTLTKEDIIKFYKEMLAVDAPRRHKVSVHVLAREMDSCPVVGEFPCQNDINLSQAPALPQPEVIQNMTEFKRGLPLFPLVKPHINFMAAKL
Numbers stand for hits; 0 = inactive; ! = not confirmed by another sample. This is one part of a sample in which hits are shown more often than they occur.

SMILES	IDE exosite inh
COc1cccc(C#Cc2ccc([C@H]3[C@@H](CO)N4C(=O)CN(C(=O)Cc5ccccc5)C[C@H]34)cc2)c1	-4.64
Cn1cnc(S(=O)(=O)N2CCCCN3[C@H](CO)[C@H](c4ccc(C#CC5CCCC5)cc4)[C@H]3C2)c1	0
CC[C@@H]1C/C=C\C[C@H](c2ccc(OC)cc2OC)NC(=O)[C@@H](C)CC(=O)N1	0
COCC(=O)N1[C@@H](C#N)[C@@H](c2ccc(C3=CCCCC3)cc2)[C@@H]1CO	0
Cc1ccccc1-c1ccc([C@@H]2[C@H](CO)N3CCCCN(S(C)(=O)=O)C[C@@H]23)cc1	-10
O=C(CN1CCOCC1)N1CCCCN2[C@H](CO)[C@H](c3ccc(/C=C/c4ccccc4)cc3)[C@H]2C1	0
CC(C)NC(=O)N1CC(=O)N2[C@H](CO)[C@@H](c3ccc(C#CCN(C)C)cc3)[C@H]2C1	0
C/C=C/c1ccc(C2[C@H]3CNC[C@@H]2N3Cc2cc(OC)cc(OC)c2)cc1 (stereo not given in full)	0
O=S(=O)(c1ccccc1F)N1CCCCN2[C@H](CO)[C@H](c3ccc(-c4ccncc4)cc3)[C@H]2C1	0
CCN1[C@@H]2c3ccc(-c4ccc(F)cc4)c(=O)n3C[C@H]1[C@H](CO)[C@H]2C(=O)Nc1nccs1	0
CCCC(=O)N1CCC2(CC1)CN(C(C)=O)[C@H](CO)c1c2c2ccc(OC)cc2n1C	0
C/C=C/c1ccc([C@H]2[C@@H](CO)N3C(=O)CN(C(=O)Nc4ccc(OC)cc4)C[C@@H]23)cc1	0
OC[C@H]1[C@H](c2ccc(Br)cc2)[C@H]2CN(Cc3cncnc3)CCCCN21	0
COCC(=O)NC[C@H]1N[C@H](CO)[C@@H]1c1ccc(C#CC2CCCCC2)cc1	0
CCC(=O)N1CC(=O)N2[C@H](C1)[C@H](c1ccc(C#Cc3cccc(OC)c3)cc1)[C@@H]2CO	-9.23
O=C(NCC[C@@H]1CC[C@H](NC(=O)c2ccccc2F)[C@H](CO)O1)c1cnccn1	0
O=C(C[C@@H]1CC[C@H]2[C@@H](COC[C@@H](O)CN2Cc2ccc(C(F)(F)F)cc2)O1)N1CCc2ccccc2C1	0
CS(=O)(=O)N1CC(=O)N2[C@H](CO)[C@@H](c3ccc(C#Cc4ccccc4)cc3)[C@@H]2C1	0
CN1c2ccc(C3=CCCCC3)cc2[C@H]2[C@H](CCN2C(=O)Cc2ccccn2)[C@@H]1CO	0
COc1ccccc1-c1ccc([C@H]2[C@@H](CO)N3CCCCN(S(=O)(=O)c4cn(C)cn4)C[C@H]23)cc1	-9.3
CC(C)C#Cc1ccc([C@H]2[C@@H](CO)N3CCCCN(CC4CC4)C[C@@H]23)cc1	0
Cc1cccc(S(=O)(=O)N2C[C@@H]3N[C@H](C2)C3c2ccc(-c3ccccc3C)cc2)c1 (stereo not given in full)	-6.6!
COc1ccccc1-c1ccccc1[C@@H]1[C@@H](C#N)N(C(=O)C2CC2)[C@@H]1CO	0
CC(C)NC(=O)N1CCCCN2[C@@H](CO)[C@H](c3ccc(C#Cc4ccccc4)cc3)[C@@H]2C1	-11
COc1cccc(-c2ccc([C@H]3[C@H]4CN(C(=O)c5ccncc5)CC(=O)N4[C@H]3CO)cc2)c1	0
SMILES	IDE exosite inh
COCC#Cc1ccc([C@H]2[C@H]3CN(C(=O)Nc4cc(F)ccc4F)CC(=O)N3[C@H]2CO)cc1	0
Cc1cccc(-c2ccc([C@H]3[C@@H](CO)N4CCCCN(CCC(F)(F)F)C[C@@H]34)cc2)c1	0
CCS(=O)(=O)N1CC(=O)N2[C@H](CO)[C@@H](c3ccc(-c4ccccc4)cc3)[C@H]2C1	0
C[C@H](O)C#Cc1ccc([C@H]2[C@@H](CO)N3CCCCN(C(=O)Nc4ccccc4)C[C@H]23)cc1	0
O=C(C1CC1)N1CC(=O)N2[C@@H](CO)[C@@H](c3ccc(C#CCc4ccccc4)cc3)[C@@H]2C1	-3.3
Cc1ccccc1S(=O)(=O)N1CC(=O)N2[C@@H](CO)[C@H](c3ccc(C#CC4CC4)cc3)[C@@H]2C1	0
CC(=O)N1CC(=O)N2[C@@H](CO)[C@H](c3ccc(C#Cc4cccnc4)cc3)[C@@H]2C1	0
COc1cccc(C#Cc2ccc([C@@H]3[C@H]4CN(C(=O)c5ccncc5)CC(=O)N4[C@H]3CO)cc2)c1	0
O=C(Cc1ccccn1)N1CC(=O)N2[C@H](CO)[C@H](c3ccc(-c4ccc(F)cc4)cc3)[C@H]2C1	0
O=C(NC1CCCCC1)N1CC(=O)N2[C@@H](CO)[C@@H](c3ccc(C4=CCCC4)cc3)[C@@H]2C1	0
COc1ccc2c3c(n(C)c2c1)[C@H](CO)N(C(=O)Nc1ccc(F)cc1)CC31CCN(C(=O)Nc2ccc(F)cc2F)CC1	0
Cc1noc(C)c1S(=O)(=O)N(C)C[C@@H]1OCCCC[C@@H](C)Oc2ccc(NS(=O)(=O)c3cn(C)cn3)cc2C(=O)N([C@H](C)CO)C[C@@H]1C	0
O=C(Cc1cccnc1)N1CC(=O)N2[C@H](C1)[C@H](c1ccc(/C=C/c3ccccc3)cc1)[C@@H]2CO	-5
COc1ccc(-c2ccc([C@H]3[C@@H](CO)N4C(=O)CNC[C@H]34)cc2)cc1	-3.2
COc1ccc(S(=O)(=O)Nc2ccc3c(c2)OC[C@H](C)NC[C@@H](C)[C@@H](OC)CN(C)C3=O)cc1	0
C/C=C/c1ccc([C@H]2[C@H](CO)N3C(=O)CN(C(=O)Nc4ccc(OC)cc4)C[C@@H]23)cc1	0
O=C(NC[C@H]1N[C@@H](CO)[C@H]1c1ccc(-c2ccccc2F)cc1)c1ccccn1	0
CS(=O)(=O)N1CC(=O)N2[C@H](CO)[C@@H](c3ccc(C#CCc4ccccc4)cc3)[C@@H]2C1	0
OC[C@@H]1[C@H](c2ccccc2)C2(CN(CCC(F)(F)F)C2)N1Cc1nccs1	0
COCC(=O)NC[C@@H]1N[C@@H](CO)[C@H]1c1ccc(-c2ccccc2F)cc1	-3.81
CC(C)[C@H]1C(=O)N[C@@H](c2cccc(Cl)c2)CC=CC[C@H](C)Oc2ccccc2C(=O)N1C (mixture of isomers)	0
N#Cc1ccc(-c2ccc(C3[C@H]4CNC[C@@H]3N4C(=O)NC3CCCCC3)cc2)cc1 (stereo not given in full)	0
COc1ccc(-c2ccc([C@@H]3[C@@H](CO)N4C(=O)CN(C(=O)Cc5ccccn5)C[C@@H]34)cc2)cc1	0
N#C[C@@H]1N[C@@H](CO)[C@@H]1c1ccc(C#CC2CCCC2)cc1	0
Cn1cnc(S(=O)(=O)N2CCCCN3[C@H](C2)[C@@H](c2ccc(C#CC4CCCC4)cc2)[C@@H]3CO)c1	0
SMILES	IDE exosite inh
CN(C)CC(=O)N1[C@@H](C#N)[C@H](c2ccccc2-c2cccc(C(=O)N(C)C)c2)[C@@H]1CO	0
O=C(C1CCOCC1)N1CC(=O)N2[C@H](C1)[C@@H](c1ccc(/C=C/c3ccccc3)cc1)[C@@H]2CO	-7.63
O=C(c1ccc2c(c1)OCO2)N1CC(=O)N2[C@H](CO)[C@H](c3ccc(-c4ccccc4)cc3)[C@@H]2C1	0
C/C=C/c1ccc([C@H]2[C@@H](CO)N3C(=O)CN(C(=O)CC4CC4)C[C@@H]23)cc1	0
CC(C)NC(=O)N1CCCCN2[C@H](C1)[C@H](c1ccc(C#C[C@H](C)O)cc1)[C@@H]2CO	0
O=C(c1cccnc1)N1CCCCN2[C@H](CO)[C@@H](c3ccc(C#Cc4ccccn4)cc3)[C@H]2C1	-4.7
CCCNC(=O)N1[C@H](C#N)[C@H](c2ccccc2-c2ccccc2)[C@@H]1CO	0
CCC(=O)Nc1ccc2c(c1)OC[C@H](C)N(Cc1ccccc1)C[C@H](C)[C@H](OC)CN(C)C2=O	0
COc1cccc(S(=O)(=O)N2C[C@@H]3N[C@H](C2)C3c2ccc(-c3ccc(C(=O)N(C)C)cc3)cc2)c1 (stereo not given in full)	0
